Screening data: PubChem, several laboratories
In the library only some 1.5% were active in any assay of this set; here they are far more common.
eIF4H FP inh: inhibitors of RNA binding by human eIF4H; eIF4H fluorescence polarization binding assay; inhibition, % at 35 µM; 290,000 tested, 0.94% active; AID 2012;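 also: calls also rest on retests at 20 µM and on dose response follow-up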
PABP FP inh: blocks human PABP binding to poly(A) RNA | calls only at 35 µM | AID 2014 | fluorescence polarization | 290,000 tested, 1% active;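 also: calls also rest on retests at 20 µM and on dose response follow-up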
PABP1 MLLE inh: blocks PAM2 peptide binding to the PABP1 MLLE domain | inhibition, % at 20 µM | P11940 | GST-MLLE / FITC-PAM2 fluorescence polarization | 360,000 tested, 0.36% active; in the data active = inhibition above about 35%, passing the limit was not always enough
eIF4E 4G PPI: blocks eIF4E binding to eIF4G | P63073+Q04637 | inhibition, % at 21.7 µM | 220,000 tested, 0.37% active | TR-FRET eIF4E-eIF4GI(517-606) binding, 2 h | AID 782;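 active = inhibition above about 30%, limit read from the data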
Numbers stand for hits; – = inactive; ? = inconclusive; · = no result given; + = active, no number; [ ] = dose if it differs, or a comment. Unless noted, no rule for the calls is given here.

SMILES	eIF4H FP inh	PABP FP inh	PABP1 MLLE inh	eIF4E 4G PPI
COc1ccc(CNC(=O)C(c2ccco2)N(C(=O)Cc2cccs2)c2cccnc2)cc1 (configuration not stated)	76.8	–	–	–
O=S(=O)(NCCS(=O)(=O)N1CCN(c2ccc(F)cc2)CC1)c1ccccc1	·	·	–	·
NS(=O)(=O)c1cccc(C(=O)NC2CCSc3ccccc32)c1 (configuration not stated)	–	–	–	·
Oc1nc(Nc2cccc(Cl)c2)sc1/C=C1\C=Nc2ccccc21	–	–	–	–
CCCCNC(=O)C1(C)CCCCN1C(=O)c1cncc(Br)c1 (configuration not stated)	·	·	–	·
CCOc1ccc2[nH]c(=O)c(C(c3nnnn3C3CCCCC3)N3CCN(C)CC3)cc2c1 (configuration not stated)	–	–	–	–
Cc1ccc2cc(C3CC(c4ccco4)=NN3C(=O)CCC(=O)O)c(Cl)nc2c1 (configuration not stated)	?	+	–	–
O=C(Nc1sc2c(c1C(=O)O)CCCC2)C(=O)N1CCOCC1	–	–	–	·
COC(=O)c1sc2ccccc2c1N	–	–	–	–
COc1ccccc1/C=c1\sc2nc(-c3ccco3)nn2c1=O	90.5	+	–	–
CC(=O)Oc1ccccc1Cn1c(C)c(C(=O)NCc2cccc([N+](=O)[O-])c2)sc1=O	·	·	–	·
CC(=O)Nc1ccc(S(=O)(=O)Nc2nnc(CC(C)(C)C)s2)cc1	–	–	42.8	–
Cc1onc(-c2c(F)cccc2Cl)c1C(=O)NC(=S)NC1CCSC1=O (configuration not stated)	–	–	44	–
CCOC(=O)Cc1c[nH]c(=S)[nH]c1=O	–	–	39.9	–
N#CCCN(Cc1cccnc1)C(=S)NC(=O)c1ccco1	–	+	–	–
COc1cc(C(CC(=O)N2CCCC2)c2c(OC)cc(OC)c3c(-c4ccccc4)cc(=O)oc23)cc(OC)c1OC (configuration not stated)	78.2	+	–	–
CC1(OC(=O)C2CCCC2)C(=O)C=C2C=C(c3ccsc3)N(CCCCO)C=C2C1=O (configuration not stated)	–	–	–	–
CCCc1nc2c(C)cc(Br)cn2c1Cc1ccsc1	·	·	43	·
O=C(Nc1ccc(Cl)c(S(=O)(=O)N2CCOCC2)c1)c1cc(-c2ccccn2)nc2ccccc12	–	–	–	–
O=C(NN1C(=O)/C(=C/C=C/c2ccco2)SC1=S)c1ccncc1	84.4	+	–	37.0
S=c1[nH]nc(-c2ccco2)n1/N=C/c1ccc(Cl)cc1Cl	–	–	–	49.4
CCC(=O)NCCn1c(C)cc2ccccc21	106	+	–	–
COc1cc(OC)c(/C=N/NC(=O)c2ccc(NC(C)=O)cc2)cc1Br	–	–	–	42
COc1cccc(/C=C2\SC(=S)N(c3cccnc3)C2=O)c1OC	–	–	54.8	–
O=C(Cc1nnc(NC(=O)c2ccccc2)s1)N/N=C/c1ccco1	–	+	–	–
SMILES	eIF4H FP inh	PABP FP inh	PABP1 MLLE inh	eIF4E 4G PPI
O=C(/C=C/c1cccc([N+](=O)[O-])c1)Nc1ccc(NC(=O)c2cccs2)cc1	–	+	–	–
Cc1ccc(OCC(=O)NNC(=O)c2ccc(-n3cncn3)c([N+](=O)[O-])c2)cc1	·	·	–	·
O=C1N=C(N2CCCC2)S/C1=C\c1cn[nH]c1-c1ccccc1	–	–	·	–
C[C@H]1CN([C@@H](C)CO)S(=O)(=O)c2ccc(-c3ccccc3)cc2O[C@H]1CN(C)C(=O)C1CCC1	·	·	–	·
O=C(O)c1cccc(-c2ccc(/C=N/NC(=O)C3COc4ccccc4O3)o2)c1 (configuration not stated)	71.9	–	–	–
NC(=O)c1cccc(-c2coc3c(C(=O)NCc4ccccc4)cccc23)c1	·	·	–	·
OCC1OC(c2ccc(OCc3ccccc3)cc2OCc2ccccc2)C(O)C1O (configuration not stated)	·	·	–	·
CCN(CC(=O)NCc1ccc(Cl)cc1)CC(=O)Nc1ccc(C(N)=O)cc1	0.4	–	–	–
N#Cc1c(SCC(=O)Nc2nc3ccc(Br)cc3s2)sc2c(O)cc(=O)[nH]c12	73.1	+	–	·
O=C1C=C(N2CCCCC2)C2(CCCCC2)O1	–	–	–	–
Cc1ccc(/C=C/C(=O)c2ccccc(=O)c2O)cc1C	66	+	–	–
COc1cc(/C=C2\SC(N)=NC2=O)cc(Cl)c1O	–	+	–	·
OC(c1cccc(Cl)c1)c1nc(-c2ccc(F)c(Cl)c2)cs1 (configuration not stated)	·	·	–	·
COc1cc([N+](=O)[O-])ccc1-c1ccc(/C=N/NC(N)=O)o1	–	+	–	–
O=C(O)CN1C(=O)/C(=C\c2cc(Br)ccc2OCc2ccccc2F)SC1=S	–	–	–	·
CC12CCC3C(CCC4CC(O)CCC43C)C1CC(=O)C2 (configuration not stated)	·	·	–	·
CCOc1cc(/C=C2/SC(=S)N(Cc3ccccc3)C2=O)ccc1O	–	–	–	·
CCn1c(C)nc2cc(C(=O)NNC(=S)NC(=O)c3ccccc3)ccc21	–	+	–	–
O=C(CCSc1ccc(Cl)cc1)c1ccco1	–	–	–	·
Cc1nc(NC(=S)Nc2ccccc2)sc1C	–	–	37	–
O=C(O)CCCNc1cc(N2CCC3(CC2)OCCO3)c2noc3c2c1C(=O)c1ccccc1-3	115	+	·	–
CCOCCCn1c(SCC(=O)NC2CCCCC2)nc2ccccc2c1=O	·	·	–	·
CCN1C(N(C)CCc2c[nH]c3ccccc23)=N[C@@H](c2cccc(C(F)(F)F)c2)C(C(=O)OC)=C1C	·	·	–	·
O=S(=O)(O)c1ccc(O)c2cc(Nc3ccccc3)ccc12	·	·	45	·
COc1ccc(-c2ccnc3nc(-n4cccc4)nn23)cc1	–	–	–	–
SMILES	eIF4H FP inh	PABP FP inh	PABP1 MLLE inh	eIF4E 4G PPI
Cc1nc(SCC(=O)NC2CCCC2)c2oc3ccccc3c2n1	·	·	–	·
Clc1cccc(Cl)c1C1Nc2cccc3cccc(c23)N1	99	+	–	·
O=C1/C(=C/c2ccco2)SC(=S)N1c1cccnc1	92.4	+	–	55.2
O=C(O)C1Nc2c(O)cccc2C2C=CCC12 (configuration not stated)	99.3	–	–	48.5[fluorescence artefact?]
N#Cc1c(=O)c2nc(NCc3ccccc3)ncc2n2ccccc12	83.5	+	–	–
Cc1cc(N2CCC(C)CC2)c(F)cc1[N+](=O)[O-]	–	–	–	–
